Records with an inconclusive call do not appear. The source holds several records for some structures; these can differ, active in one and inactive in another. The source made the active and inactive calls. Rule for the calls, unless noted: active = hit-call score of the fitted dose curve at least 0.9, where 1 is the maximum; inactive = score below 0.9.
What was measured:
[1] = target: Estrogen receptor (Homo sapiens) (UniProt P03372); assay: CCTE_Deisenroth_AIME_384WELL_LUC_Active: CCTE's 384-well Estrogen Receptor Transactivation Assay with AIME metabolic competence (ERTA luciferase; metabolism positive), Deisenroth Lab (AID 2284030; active = hit-call score of the fitted dose curve at least 0.9, where 1 is the maximum)
Procedure, shortened: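 AIME metabolism-positive mode: chemicals 0.002 - 200 uM, 2 h with alginate-bound PB/BNF-induced rat S9 → medium to VM7Luc4E2 ERTA, 24 h → luciferase. Positive fit vs 17beta-estradiol; n=4 typical.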

[2] = target: Estrogen receptor (Homo sapiens) (UniProt P03372); assay: CCTE_Deisenroth_AIME_384WELL_LUC_Inactive: CCTE's 384-well Estrogen Receptor Transactivation Assay without AIME metabolic competence (ERTA luciferase; metabolism negative), Deisenroth Lab (AID 2284038; active = hit-call score of the fitted dose curve at least 0.9, where 1 is the maximum;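 note: VM7Luc4E2 breast cells given medium preincubated 2 h with S9-free microspheres; hits raise estrogen receptor luciferase signal so potencies reflect agonists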)
Procedure, shortened: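 Metabolism-negative mode: chemicals (10-point, 0.002–200 uM) held 2 h with alginate-water microspheres, then conditioned medium applied to VM7Luc4E2 cells for 24 h. Luciferase induction referenced to 17beta-estradiol.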

[3] = target: Estrogen receptor (Homo sapiens) (UniProt P03372); assay: CCTE_Deisenroth_AIME_384WELL_LUC_Shift: CCTE's 384-well Estrogen Receptor Transactivation Assay with AIME metabolic competence data shift (ERTA luciferase; difference in metabolism positive and negative), Deisenroth Lab (AID 2284041);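 note: shift is response with S9 minus without S9 so positive means metabolism raised ER signal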
Procedure, shortened: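 Chemicals (0.002–200 uM, 10 points) pre-incubated 2 h with alginate-encapsulated induced male Sprague Dawley rat liver S9 or S9-free, then medium applied 24 h to VM7Luc4E2 cells; luciferase. Endpoint is per-concentration difference, S9-positive minus negative.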

[4] = target: human CYP2C9, CYP2C9 (gene 1559) (UniProt P11712); assay: NVS_ADME_hCYP2C9: NovaScreen (NVS) CYP450-related Enzyme Activity (ADME) Assay for human CYP2C9 (AID 2283108; active = hit-call score of the fitted dose curve at least 0.9, where 1 is the maximum)
Procedure, shortened: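 Recombinant human CYP2C9 expressed in SF9 cells, fluorogenic substrate, fluorescence read 0.75 h after dosing. Chemicals first run in duplicate at 10 uM, with actives followed in concentration series; loss of signal versus acetonitrile baseline.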

[5] = tested on: DIO2 (gene 1734); assay: CCTE_GLTED_hDIO2: CCTE's human Deiodinase 2 (DIO2) Inhibition Assay, Great Lakes Toxicology and Ecology Division (GLTED) Lab (AID 2284050; active = hit-call score of the fitted dose curve at least 0.9, where 1 is the maximum)
Procedure, shortened: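 hDIO2 enzyme + test chem, 3 h → free iodide from substrate; step 2: Sandell-Kolthoff (Ce IV reduction by As, iodide-catalysed), spectrophotometric read. Triplicate plates; DMSO = baseline.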

[6] = target: Caspase-3 (Homo sapiens) (UniProt P42574); assay: NVS_ENZ_hCASP3: NovaScreen (NVS) Enzymatic Assay for human Caspase 3 (CASP3) (AID 2283139; active = hit-call score of the fitted dose curve at least 0.9, where 1 is the maximum)
Procedure, shortened: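 Recombinant human caspase-3 from E. coli with a fluorogenic substrate, read by fluorescence 1 h after dosing. Primary screen in duplicate at 25 uM. Actives (for example ≥30% inhibition) rerun as concentration-response up to 50 uM.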

[7] = target: human Phosphodiesterase 5 (PDE5), PDE5A (gene 8654) (UniProt O76074); assay: NVS_ENZ_hPDE5: NovaScreen (NVS) Enzymatic Assay for human Phosphodiesterase 5 (PDE5) (AID 2283194; active = hit-call score of the fitted dose curve at least 0.9, where 1 is the maximum)
Procedure, shortened: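 Recombinant human PDE5 with specific substrate, read 1 h after dosing by fluorescence with electrophoretic mobility-shift separation of substrate and product. Initial single-concentration duplicate screen at 25 uM, actives followed in concentration series; loss of activity versus DMSO.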

[8] = read-out: Tumor necrosis factor receptor superfamily member 6 (Homo sapiens) (UniProt P25445); assay: LTEA_HepaRG_FAS: Life Technologies and Expression Analysis (LTEA) Assay for Fas cell surface death receptor (FAS) using HepaRG (AID 2283447); settings: mRNA level, 48 h; actives raise or lower the signal
Procedure, shortened: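 Differentiated HepaRG cells in serum-free induction medium were exposed 48 h to 8 half-log concentrations up to 100 uM in 0.5% DMSO, in duplicate. FAS mRNA was measured by qRT-PCR normalised to ACTB, GAPDH and POLR2A; bidirectional fit versus DMSO.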

[9] = read-out: Fatty acid synthase (Homo sapiens) (UniProt P49327); assay: LTEA_HepaRG_FASN: Life Technologies and Expression Analysis (LTEA) Assay for Fatty Acid Synthase (FASN) using HepaRG (AID 2283448); settings: mRNA level, 48 h; actives raise or lower the signal
Procedure, shortened: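 FASN expression changes, up or down relative to 0.5% DMSO, were measured by qRT-PCR in human HepaRG cells after 48 h treatment with chemicals at eight concentrations (half-log steps from 100 uM).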

[10] = read-out: Cyclin D2 (CCND2), CCND2 (gene 894); assay: LTEA_HepaRG_CCND2: Life Technologies and Expression Analysis (LTEA) Assay for Cyclin D2 (CCND2) using HepaRG (AID 2283449); settings: mRNA level, 48 h; actives raise or lower the signal;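 note: CCND2 transcript measured by TaqMan qRT-PCR and normalised to three housekeeping genes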
Procedure, shortened: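 Chemicals in 0.5% DMSO, eight half-log concentrations from 100 uM top, were applied in duplicate for 48 h to human HepaRG cells in serum-free induction medium. CCND2 mRNA by TaqMan qRT-PCR, normalised to ACTB/GAPDH/POLR2A; bidirectional fit versus DMSO.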

[11] = read-out: Cyclin Dependent Kinase Inhibitor 1A (CDKN1A), CDKN1A (gene 1026); assay: LTEA_HepaRG_CDKN1A: Life Technologies and Expression Analysis (LTEA) Assay for Cyclin Dependent Kinase Inhibitor 1A (CDKN1A) using HepaRG (AID 2283450); settings: mRNA level, 48 h; actives raise or lower the signal
Procedure, shortened: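 Read-out is CDKN1A mRNA by TaqMan qRT-PCR, normalized to three housekeeping genes and fitted in both directions against the DMSO baseline. Human HepaRG cells were treated 48 h with test chemicals up to 100 uM in half-log steps, 0.5% DMSO.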

[12] = read-out: Cyclin D1 (CCND1), CCND1 (gene 595); assay: LTEA_HepaRG_CCND1: Life Technologies and Expression Analysis (LTEA) Assay for Cyclin D1 (CCND1) using HepaRG (AID 2283451); settings: mRNA level, 48 h; actives raise or lower the signal
Procedure, shortened: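 HepaRG plated 48 h, medium switched to serum-free induction medium, chemicals added in duplicate (top 100 uM, half-log steps, 0.5% DMSO) for 48 h, cells lysed, RNA measured by TaqMan qRT-PCR.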

[13] = read-out: catalase (CAT), CAT (gene 847); assay: LTEA_HepaRG_CAT: Life Technologies and Expression Analysis (LTEA) Assay for catalase (CAT) using HepaRG (AID 2283452); settings: mRNA level, 48 h; actives raise or lower the signal
Procedure, shortened: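 HepaRG cells in serum-free induction medium, 0.5% DMSO vehicle, exposed 48 h in duplicate over 8 half-log concentrations from 100 uM. CAT mRNA measured by qRT-PCR, normalized to ACTB, GAPDH, POLR2A; bidirectional fit versus DMSO.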

[14] = read-out: flavin-containing dimethylaniline monooxygenases 3 (FMO3), FMO3 (gene 2328); assay: LTEA_HepaRG_FMO3: Life Technologies and Expression Analysis (LTEA) Assay for flavin-containing dimethylaniline monooxygenases 3 (FMO3) using HepaRG (AID 2283453); settings: mRNA level, 48 h; actives raise or lower the signal
Procedure, shortened: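 Differentiated HepaRG cells in serum-free induction medium, exposed 48 h in duplicate to 8 half-log concentrations up to 100 uM in 0.5% DMSO. FMO3 mRNA by qRT-PCR, normalized to ACTB, GAPDH, POLR2A; bidirectional fit vs DMSO.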

[15] = read-out: Cytochrome P450 (CYP1A1), CYP1A1 (gene 1543); assay: LTEA_HepaRG_CYP1A1: Life Technologies and Expression Analysis (LTEA) Assay for Cytochrome P450 (CYP1A1) using HepaRG (AID 2283454); settings: mRNA level, 48 h; actives raise or lower the signal
Procedure, shortened: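 HepaRG, 48 h post-plating switched to serum-free induction medium; 8-pt conc-response (top 100 uM, half-log, 0.5% DMSO), duplicates, 48 h. Lysis in RLT, TaqMan qRT-PCR for CYP1A1; gain or loss vs DMSO.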

[16] = read-out: CFLAR gene, CFLAR (gene 8837); assay: LTEA_HepaRG_CFLAR: Life Technologies and Expression Analysis (LTEA) Assay for CFLAR gene using HepaRG (AID 2283455); settings: mRNA level, 48 h; actives raise or lower the signal
Procedure, shortened: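 Differentiated HepaRG cells in serum-free induction medium were exposed 48 h in duplicate to eight half-log concentrations up to 100 uM in 0.5% DMSO; mRNA measured by TaqMan qRT-PCR, normalized to ACTB, GAPDH, POLR2A; bidirectional fitting versus DMSO.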

[17] = read-out: Forkhead box O1 (FOXO1), FOXO1 (gene 2308); assay: LTEA_HepaRG_FOXO1: Life Technologies and Expression Analysis (LTEA) Assay for Forkhead box O1 (FOXO1) using HepaRG (AID 2283456); settings: mRNA level, 48 h; actives raise or lower the signal
Procedure, shortened: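 Differentiated HepaRG cells, in serum-free induction medium with 0.5% DMSO, exposed 48 h in duplicate to 8-point half-log series from 100 uM. FOXO1 mRNA measured by TaqMan qRT-PCR, normalized to ACTB, GAPDH, POLR2A; bidirectional fit versus DMSO.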

[18] = read-out: growth arrest and DNA damage 45 (GADD45A), GADD45A (gene 1647); assay: LTEA_HepaRG_GADD45A: Life Technologies and Expression Analysis (LTEA) Assay for growth arrest and DNA damage 45 (GADD45A) using HepaRG (AID 2283458); settings: mRNA level, 48 h; actives raise or lower the signal
Procedure, shortened: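 Cells plated and cultured 48 h, switched to serum-free induction medium, then dosed for 48 h (100 uM top, half-log dilutions, 0.5% DMSO). RNA was isolated and transcript measured by Fluidigm qRT-PCR.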

[19] = read-out: Forkhead box O3 (FOXO3), FOXO3 (gene 2309); assay: LTEA_HepaRG_FOXO3: Life Technologies and Expression Analysis (LTEA) Assay for Forkhead box O3 (FOXO3) using HepaRG (AID 2283459); settings: mRNA level, 48 h; actives raise or lower the signal
Procedure, shortened: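 Differentiated human HepaRG cells, 48 h post-plating, exposed in duplicate for 48 h in serum-free induction medium; 8-point half-log series from 100 uM in 0.5% DMSO. FOXO3 mRNA by TaqMan qRT-PCR, normalized to ACTB/GAPDH/POLR2A; bidirectional fit versus DMSO.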

[20] = target: zebrafish Thyroid Hormone Receptor alpha (TRa), thraa (gene 30670) (UniProt Q98867); assay: ATG_zfTRa_XSP2: Attagene TRANS-FACTORIAL Multi-Species (XSP1) HepG2 Assay for zebrafish Thyroid Hormone Receptor alpha (TRa) (AID 2283832; active = hit-call score of the fitted dose curve at least 0.9, where 1 is the maximum;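 note: actives raise zebrafish TRa-Gal4 reporter transcript above DMSO baseline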)
Procedure, shortened: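 Transient transfection of human HepG2 with GAL4-UAS reporter units, then 24 h chemical treatment. RNA isolated, reverse-transcribed, PCR-amplified, FAM-labelled, HpaI-digested and run on capillary electrophoresis. Gain-of-signal relative to DMSO.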

Measured: AC50

Chain of Estrogen receptor (Homo sapiens) (P03372 whole entry, looked up): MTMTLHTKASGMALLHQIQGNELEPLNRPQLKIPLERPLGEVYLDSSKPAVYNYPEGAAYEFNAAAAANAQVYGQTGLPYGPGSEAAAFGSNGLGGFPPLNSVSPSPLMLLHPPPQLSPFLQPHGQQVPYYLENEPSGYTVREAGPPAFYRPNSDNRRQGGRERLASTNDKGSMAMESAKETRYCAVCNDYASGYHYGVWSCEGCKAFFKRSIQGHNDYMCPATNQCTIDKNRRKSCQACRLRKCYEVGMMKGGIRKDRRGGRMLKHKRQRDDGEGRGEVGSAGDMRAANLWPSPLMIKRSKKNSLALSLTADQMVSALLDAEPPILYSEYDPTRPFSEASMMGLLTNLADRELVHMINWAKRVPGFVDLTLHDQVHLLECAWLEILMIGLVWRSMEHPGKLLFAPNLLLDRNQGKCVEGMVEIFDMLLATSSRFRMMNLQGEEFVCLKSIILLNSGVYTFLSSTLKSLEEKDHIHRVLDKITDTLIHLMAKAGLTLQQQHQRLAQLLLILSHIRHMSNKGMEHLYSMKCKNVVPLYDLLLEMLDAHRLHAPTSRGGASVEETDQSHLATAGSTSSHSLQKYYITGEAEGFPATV
Chain of zebrafish Thyroid Hormone Receptor alpha (TRa), thraa (gene 30670) (Q98867 whole entry, looked up, the tested form may be a part): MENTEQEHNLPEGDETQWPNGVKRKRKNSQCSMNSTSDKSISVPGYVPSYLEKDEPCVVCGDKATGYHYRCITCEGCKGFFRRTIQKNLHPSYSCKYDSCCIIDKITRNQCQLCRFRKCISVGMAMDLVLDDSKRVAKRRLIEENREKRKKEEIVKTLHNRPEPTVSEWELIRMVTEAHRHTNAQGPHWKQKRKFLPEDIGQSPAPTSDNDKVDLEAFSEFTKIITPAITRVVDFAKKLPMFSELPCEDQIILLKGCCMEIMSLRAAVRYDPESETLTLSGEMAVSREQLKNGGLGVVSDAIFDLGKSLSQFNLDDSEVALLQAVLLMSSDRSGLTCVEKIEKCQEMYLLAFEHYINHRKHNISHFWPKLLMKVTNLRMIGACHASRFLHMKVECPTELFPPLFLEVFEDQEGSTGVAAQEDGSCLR
Chain of human CYP2C9, CYP2C9 (gene 1559) (P11712 whole entry, looked up): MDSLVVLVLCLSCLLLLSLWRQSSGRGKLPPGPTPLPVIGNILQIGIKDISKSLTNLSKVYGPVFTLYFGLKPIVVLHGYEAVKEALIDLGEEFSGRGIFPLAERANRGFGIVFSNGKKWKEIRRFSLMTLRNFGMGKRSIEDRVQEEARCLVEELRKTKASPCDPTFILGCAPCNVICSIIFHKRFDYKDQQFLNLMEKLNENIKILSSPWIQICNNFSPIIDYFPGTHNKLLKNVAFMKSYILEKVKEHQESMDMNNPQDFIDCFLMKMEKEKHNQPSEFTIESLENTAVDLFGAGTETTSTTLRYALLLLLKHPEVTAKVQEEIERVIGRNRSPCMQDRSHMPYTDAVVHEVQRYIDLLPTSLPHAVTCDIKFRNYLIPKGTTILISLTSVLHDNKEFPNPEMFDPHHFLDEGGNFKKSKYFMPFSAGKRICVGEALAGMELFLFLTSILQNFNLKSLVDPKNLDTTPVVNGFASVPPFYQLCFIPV
Chain of Caspase-3 (Homo sapiens) (P42574 whole entry, looked up): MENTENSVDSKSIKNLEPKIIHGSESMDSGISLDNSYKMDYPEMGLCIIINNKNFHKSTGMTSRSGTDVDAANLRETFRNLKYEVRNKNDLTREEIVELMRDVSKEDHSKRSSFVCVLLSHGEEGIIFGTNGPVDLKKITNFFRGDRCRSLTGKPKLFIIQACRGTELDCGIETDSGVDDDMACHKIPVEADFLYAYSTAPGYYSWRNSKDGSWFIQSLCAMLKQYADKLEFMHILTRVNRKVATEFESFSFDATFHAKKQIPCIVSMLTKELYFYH
Chain of Fatty acid synthase (Homo sapiens) (P49327 whole entry, looked up): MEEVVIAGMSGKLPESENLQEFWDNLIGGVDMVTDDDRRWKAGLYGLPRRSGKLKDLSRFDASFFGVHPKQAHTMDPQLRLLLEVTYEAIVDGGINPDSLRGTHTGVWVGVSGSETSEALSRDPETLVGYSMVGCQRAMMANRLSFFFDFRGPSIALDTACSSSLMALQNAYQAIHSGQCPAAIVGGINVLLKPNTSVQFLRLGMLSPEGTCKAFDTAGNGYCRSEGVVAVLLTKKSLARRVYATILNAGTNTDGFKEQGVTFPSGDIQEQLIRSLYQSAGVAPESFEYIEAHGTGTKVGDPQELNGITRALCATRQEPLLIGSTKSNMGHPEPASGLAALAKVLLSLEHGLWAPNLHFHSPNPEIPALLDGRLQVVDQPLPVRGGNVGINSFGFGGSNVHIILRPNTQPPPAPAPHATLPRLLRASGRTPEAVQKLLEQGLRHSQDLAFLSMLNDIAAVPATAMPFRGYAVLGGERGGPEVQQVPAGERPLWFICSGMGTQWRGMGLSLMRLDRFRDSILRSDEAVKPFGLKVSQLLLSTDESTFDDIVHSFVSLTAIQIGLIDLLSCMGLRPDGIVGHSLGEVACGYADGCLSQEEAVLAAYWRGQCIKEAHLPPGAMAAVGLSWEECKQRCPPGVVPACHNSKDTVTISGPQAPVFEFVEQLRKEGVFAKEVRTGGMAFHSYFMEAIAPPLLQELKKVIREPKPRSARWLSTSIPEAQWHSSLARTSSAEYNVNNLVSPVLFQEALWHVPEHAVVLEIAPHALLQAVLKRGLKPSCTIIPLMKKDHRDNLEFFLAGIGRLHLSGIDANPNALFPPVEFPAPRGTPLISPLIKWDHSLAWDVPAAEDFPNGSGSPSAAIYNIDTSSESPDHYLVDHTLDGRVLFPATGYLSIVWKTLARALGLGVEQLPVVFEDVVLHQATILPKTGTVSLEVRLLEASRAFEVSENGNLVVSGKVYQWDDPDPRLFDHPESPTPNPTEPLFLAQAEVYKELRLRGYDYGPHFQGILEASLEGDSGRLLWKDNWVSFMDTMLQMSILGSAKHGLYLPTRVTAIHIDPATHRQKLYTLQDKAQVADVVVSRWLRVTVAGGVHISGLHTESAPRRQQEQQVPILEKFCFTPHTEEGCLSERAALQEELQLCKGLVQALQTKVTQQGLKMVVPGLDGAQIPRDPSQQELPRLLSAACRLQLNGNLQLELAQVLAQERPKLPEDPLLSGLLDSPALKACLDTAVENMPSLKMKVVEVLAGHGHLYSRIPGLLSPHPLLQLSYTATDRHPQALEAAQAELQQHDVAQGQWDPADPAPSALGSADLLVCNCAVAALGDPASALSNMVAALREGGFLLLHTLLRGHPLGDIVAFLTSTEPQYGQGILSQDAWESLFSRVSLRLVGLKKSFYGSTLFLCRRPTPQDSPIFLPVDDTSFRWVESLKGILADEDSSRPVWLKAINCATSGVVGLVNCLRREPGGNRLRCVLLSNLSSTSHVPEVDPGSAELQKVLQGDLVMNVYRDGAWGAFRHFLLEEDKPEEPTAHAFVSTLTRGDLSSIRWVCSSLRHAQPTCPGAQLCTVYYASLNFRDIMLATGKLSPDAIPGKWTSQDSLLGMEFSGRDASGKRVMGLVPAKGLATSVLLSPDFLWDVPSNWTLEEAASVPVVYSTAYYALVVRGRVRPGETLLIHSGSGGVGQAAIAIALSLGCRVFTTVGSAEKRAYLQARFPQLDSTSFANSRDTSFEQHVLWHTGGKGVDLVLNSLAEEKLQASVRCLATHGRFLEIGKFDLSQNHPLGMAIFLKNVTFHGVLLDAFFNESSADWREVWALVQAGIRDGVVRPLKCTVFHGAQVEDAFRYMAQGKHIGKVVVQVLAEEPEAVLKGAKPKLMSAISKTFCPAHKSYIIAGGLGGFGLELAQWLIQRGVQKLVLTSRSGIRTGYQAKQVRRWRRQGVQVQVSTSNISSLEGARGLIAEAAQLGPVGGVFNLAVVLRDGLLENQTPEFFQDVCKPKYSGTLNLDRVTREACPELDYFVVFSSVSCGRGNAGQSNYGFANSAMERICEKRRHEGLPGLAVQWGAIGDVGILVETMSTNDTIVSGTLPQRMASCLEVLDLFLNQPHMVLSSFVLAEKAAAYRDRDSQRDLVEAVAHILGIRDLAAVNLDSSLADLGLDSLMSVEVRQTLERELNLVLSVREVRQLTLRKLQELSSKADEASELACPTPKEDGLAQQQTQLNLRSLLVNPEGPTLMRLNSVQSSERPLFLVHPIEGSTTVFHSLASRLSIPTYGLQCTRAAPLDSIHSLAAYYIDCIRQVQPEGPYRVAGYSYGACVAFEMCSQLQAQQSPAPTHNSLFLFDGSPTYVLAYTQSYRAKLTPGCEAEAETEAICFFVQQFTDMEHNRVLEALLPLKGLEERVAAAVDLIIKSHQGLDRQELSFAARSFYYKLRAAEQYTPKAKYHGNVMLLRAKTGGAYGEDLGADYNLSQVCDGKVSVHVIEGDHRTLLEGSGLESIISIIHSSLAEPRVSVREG

CCCCCCC1CCC(=O)O1 (stereo unspecified)
active: [1] 0.244 nM | [2] 1.29 nM | [3] 0.196 nM

Sc1nc2ccccc2s1
active: [4] 1900 nM
inactive: [5]

CCC(C)=NO
inactive: [6] | [7] | [8] | [9] | [10] | [11] | [12] | [13] | [14] | [16] | [17] | [18] | [19]
active: [15] 49800 nM

Cc1cc(O)cc(C)c1Cl
active: [20] 100000 nM
inactive: [20]
